Reference: PMC4336329 (PLoS ONE, 2015)
The whole screen tested about 310,000 compounds, of which about 2,200 (0.71%) showed an effect of 50% or more. Effects have a minus sign here. The full list was thinned out, with strong results kept by preference.

target: human ether-à-go-go-related gene (hERG) potassium channel (human, UniProt Q12809); experiment: primary screen, population patch clamp on CHO cells stably expressing hERG; higher = less effect of the substance
Sequence (Q12809 whole entry, looked up): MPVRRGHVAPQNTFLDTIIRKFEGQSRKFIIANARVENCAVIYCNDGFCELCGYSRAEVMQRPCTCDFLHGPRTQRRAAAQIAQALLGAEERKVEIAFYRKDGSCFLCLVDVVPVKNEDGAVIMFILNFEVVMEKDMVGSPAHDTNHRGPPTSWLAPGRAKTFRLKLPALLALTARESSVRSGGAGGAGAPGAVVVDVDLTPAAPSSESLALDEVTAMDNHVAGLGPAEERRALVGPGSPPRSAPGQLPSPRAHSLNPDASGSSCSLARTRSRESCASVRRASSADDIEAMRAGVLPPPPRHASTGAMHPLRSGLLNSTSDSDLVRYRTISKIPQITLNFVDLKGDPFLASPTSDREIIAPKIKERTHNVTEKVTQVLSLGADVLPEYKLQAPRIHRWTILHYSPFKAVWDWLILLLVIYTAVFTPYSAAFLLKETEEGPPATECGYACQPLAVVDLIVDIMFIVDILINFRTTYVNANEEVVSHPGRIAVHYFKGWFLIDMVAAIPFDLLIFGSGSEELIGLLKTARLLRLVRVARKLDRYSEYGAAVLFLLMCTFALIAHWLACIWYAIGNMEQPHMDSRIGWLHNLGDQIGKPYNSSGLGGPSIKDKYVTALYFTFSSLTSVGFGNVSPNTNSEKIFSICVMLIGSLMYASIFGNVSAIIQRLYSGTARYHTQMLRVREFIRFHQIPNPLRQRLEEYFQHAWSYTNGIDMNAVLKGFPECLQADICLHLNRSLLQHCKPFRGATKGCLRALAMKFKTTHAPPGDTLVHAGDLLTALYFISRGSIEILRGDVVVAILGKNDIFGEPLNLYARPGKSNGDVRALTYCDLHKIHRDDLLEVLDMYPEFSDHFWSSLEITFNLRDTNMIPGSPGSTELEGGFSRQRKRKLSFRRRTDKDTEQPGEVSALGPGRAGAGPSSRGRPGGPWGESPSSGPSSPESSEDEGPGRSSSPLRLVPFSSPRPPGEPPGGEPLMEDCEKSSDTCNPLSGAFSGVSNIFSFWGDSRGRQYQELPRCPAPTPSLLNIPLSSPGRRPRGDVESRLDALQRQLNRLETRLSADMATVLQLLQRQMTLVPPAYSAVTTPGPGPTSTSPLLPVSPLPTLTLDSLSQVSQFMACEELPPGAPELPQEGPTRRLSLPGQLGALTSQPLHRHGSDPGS

Structure (SMILES) | hERG current change (%, negative = inhibition) at 1uM [%]
CCOc1ccc(NC(=O)CN2CCN(CC(=O)Nc3cccc(F)c3)CC2)cc1 | -97.2
Cc1c(C(=O)NCc2ccccc2CN2CCCC2)oc2ccc(F)cc12 | -57.4
CCOC(=O)c1ccc(S(=O)(=O)N2CCN(CC(O)COc3cccc(C(C)=O)c3)CC2)cc1.O=C(O)C(=O)O (centres unmarked) | 10
COc1ccc(C(=O)C(OC(=O)c2ccccc2)c2ccccc2)cc1 (centres unmarked) | 2.14
CCCCN(C)Cc1c(C)[nH]c2c(ccc3ccccc32)c1=O | -56.1
CCN(Cc1nc2ccccc2c(=O)[nH]1)Cc1cc(=O)oc2cc(OC)ccc12 | -25.6
Cc1c(C(C)(C)C)s/c(=N/S(=O)(=O)c2ccccc2)n1C | 12.6
Cc1[nH]nc2c1C(c1ccccc1F)CC(=O)N2 (centres unmarked) | -1.84
O=C(c1sc2cc([N+](=O)[O-])ccc2c1Cl)N1CCOCC1 | 0.235
COc1ccc(CC2(CO)CCN(Cc3cccnc3)CC2)cc1 | 1.4
CCN(CC)CCCNC(=O)c1cn(CC)c2ccc(S(=O)(=O)N3CCc4ccccc4C3)cc2c1=O | 1.94
CC(C)OCCCN1CN(S(=O)(=O)c2ccc(Cl)cc2)c2nc3ccccc3nc21 | 13.8
COc1ccccc1C(=O)C1CCCN(C(=O)C2CCCC2)C1 (centres unmarked) | 8.68
Cl.c1ccc(CNc2c3c(nc4ccccc24)CCC3)cc1 | -75.8
COCCn1c(=N)c(C(=O)NCc2ccco2)cc2c(=O)n3cc(C)ccc3nc21 | -92
CC(C)(C)OC(=O)N/N=C\c1ccc(OC(=O)c2ccco2)cc1 | 10.8
CC(=O)c1ccccc1NS(C)(=O)=O | 9.61
O=C(N/C(=C\c1ccccc1)C(=O)N1CCCCCC1)c1ccccc1 | 21.1
COc1ccc(OCC(=O)Nc2c(C(=O)N3CCN(C)CC3)oc3ccccc23)cc1 | -15
CCOC(=O)N1CCN(S(=O)(=O)c2ccc(C(=O)Nc3nnc(C)o3)cc2)CC1 | 7.3
CCN(CC)CCCN(C(=O)Cn1nnc(-c2ccc(OC)c(OC)c2)n1)C(C(=O)NC(C)(C)C)c1ccc(F)cc1 (centres unmarked) | -25.2
O=C1N/C(=N/N=C/c2ccc(O)cc2)SC1Cc1ccccc1 (centres unmarked) | -0.776

Structure (SMILES) | hERG current change (%, negative = inhibition) at 1uM [%]
COc1ccc(-c2c[n+]3c4n2CCCCC4=C(c2ccccc2)C3)cc1.[Br-] | -74.7
CCOc1ccc(/C=C(/NC(=O)c2ccc(Cl)cc2)C(=O)O)cc1OCC | -4.42
FC(F)Oc1ccc(-n2cc(-c3ccc(Cl)cc3)[n+]3c2CCCCC3)cc1.[Br-] | -45.2
CCOC(=O)c1c(NC(=S)Nc2ccccc2)sc2c1CCCCC2 | 12.8
COc1ccccc1-n1c(O)c(/C=C2\C=Nc3ccccc32)c(=O)[nH]c1=O | 11.9
Cc1nc(CCl)cc(=O)[nH]1 | 4.26
Cc1cccc(C(=O)NC2CC3CCCC(C2)N3S(=O)(=O)c2ccccc2)c1 (centres unmarked) | -63.4
CCCn1c(N2CCN(Cc3ccc(Cl)cc3)CC2)nc2ccccc21.Cl | -4.77
CCc1ccc(NC2=CC(=O)CC(c3ccco3)C2)cc1 (centres unmarked) | 12.9
Cc1ccc(N2CCN(C(=S)Nc3ccc(Cl)cc3)CC2)cc1 | 13.4
COc1ccc2oc(=N)c(-c3nnc4n3CCCCC4)cc2c1 | 1.02
CCOC(=O)C1(Cc2cccc(OC)c2)CCN(Cc2cccn2-c2ccccn2)CC1 | -79.4
O=C(N/C(=C\c1ccccc1Cl)C(=O)N1CCOCC1)c1ccc([N+](=O)[O-])cc1 | -31.6
CCOCCn1c(=O)c2c(nc3n2CC(C)CN3Cc2ccccc2)n(C)c1=O (centres unmarked) | -14.4
CCOc1ccc(C(=O)COC(C)=O)cc1 | 9.74
O=C(CSc1nc(-c2ccc(F)cc2)cs1)N1CCN(C(=O)c2ccco2)CC1 | -43.2
O=C(Nc1c(C(=O)N2CCC(N3CCCCC3)CC2)oc2ccccc12)c1ccc(F)cc1 | -47.7
COc1ccc(/C=C(\NC(=O)c2ccc(Cl)cc2)C(=O)NCCCn2ccnc2)cc1OC | 9.45
COc1cc(NC(=O)C(C)Oc2ccccc2)c(C(=O)O)cc1OC (centres unmarked) | 9.7
CC(C)=CCN1CCC(n2nccc2NC(=O)c2ccccc2Cl)CC1 | -43
O=C(c1ccc(OC2CCN(Cc3ccc(F)cc3)CC2)cc1)N1CCCC1 | 7.68
CCCCN1C(Nc2ccccc2)=NC[C@@H]1C | 16.3

Structure (SMILES) | hERG current change (%, negative = inhibition) at 1uM [%]
CC(C)(C)OC(=O)N/N=C\c1ccc(OC(=O)c2cccs2)cc1 | 9.49
CCOC(=O)Cn1nc(C)c(NC(=O)COc2ccc(OC)cc2)c1C | 4.48
C[C@]12CCC(=O)CC1CCC1C2CC[C@]2(C)C(OC(=O)CCC(=O)O)CCC12 (some centres unmarked) | 9.84
Cc1ccc(C(=O)c2coc3cc([N+](=O)[O-])c(O)c([N+](=O)[O-])c23)cc1 | 7.26
N=c1c(C(=O)NC2CCCC2)cc2c(=O)n3ccccc3nc2n1CCN1CCOCC1 | -94.2
N=c1c(C(=O)NCCN2CCOCC2)cc2c(=O)n3ccccc3nc2n1CCc1ccccc1 | -33.1
O=C(CN1CCN(C(=O)N2CCCCC2)CC1)Nc1ccc(F)cc1 | -76.5
Cc1c(Cl)cccc1NC(=O)COc1ccc(S(=O)(=O)N2CCOCC2)cc1 | 3.86
O=C(CN1CCN(c2ccc(Cl)cc2)CC1)c1ccc2c(c1)OCO2 | 1.86
Cc1cc(C)n(-c2nc(-c3ccccc3)cs2)n1 | 1.91
Cc1ccc(-n2nc(C)c3c2OC(N)=C(C#N)C3c2cccs2)cc1 (centres unmarked) | 9.08
CCN(C(=O)COC(=O)CNC(=O)c1ccc(F)cc1)C1CCS(=O)(=O)C1 (centres unmarked) | 9.62
CN1C2CCC1CC(OC(=O)c1ccc(Cl)cc1)C2.Cl (centres unmarked) | -9.75
CC1(c2cnc(Nc3ccccc3)s2)CCC(=O)O1 (centres unmarked) | 11.7
O=C(NC1CCN(Cc2ccccc2)CC1)C1CCN(S(=O)(=O)c2ccccc2)CC1 | 1.18
CCOC(=O)C1(Cc2ccccc2)CCN(Cc2ccc3c(c2)OCCO3)CC1 | -0.488
Cc1ccc(-n2nc(C(=O)N3CCOCC3)cc2-c2ccc(Cl)cc2)cc1 | -87.4
Cc1ccc(Nc2nc(NCCCN3CCOCC3)nc(N)c2[N+](=O)[O-])cc1C | 4.15
COc1ccc(-n2c(Cc3cccn3C)nnc2SCC(=O)Nc2cc(Cl)ccc2OC)cc1 | -50.9
CC(C)(C)C(=O)N1NC(=Nc2ccccc2)SC1(C)C | 7.38
O=C(c1nn(Cc2ccccc2)c(=O)c2ccccc12)N1CCN(c2ccccn2)CC1 | -14.5
C/C(=N\Nc1nc2ccccc2[nH]1)c1ccc(C)o1 | 8.2

Structure (SMILES) | hERG current change (%, negative = inhibition) at 1uM [%]
CCOC(=O)C1=C[C@]2(CC)CCCN3CCc4c(n1c1ccccc41)[C@@H]32 | -95.5
COc1ccc(Cn2c(=N)c(C(=O)NC3CCCCC3)cc3c(=O)n4ccccc4nc32)cc1 | -5.89
O=C(c1cc2ccccc2[nH]1)N(Cc1cccnc1)CC1CCCN(C2CCCCC2)C1 (centres unmarked) | -49.6
Cc1cccc[n+]1CCCCCCCCCC[n+]1ccccc1C.[Br-] | 20.8
Cc1ccc(S(=O)(=O)Nc2cccc(C(=O)NCc3ccc(S(N)(=O)=O)cc3)c2)cc1 | 12.7
CN(C)C(=O)CCC(=O)N(C)CC1CCCN(CCc2ccc(F)cc2)C1 (centres unmarked) | -0.257
CCCCCN=Cc1c(C)[nH]n(-c2nc3ccccc3s2)c1=O | -16.9
CCOc1ccc(N2CC(C(=O)N3CCc4ccccc43)CC2=O)cc1 (centres unmarked) | -8.82
CCOc1ccccc1N(CC(=O)Nc1ccccc1C(=O)NCc1ccco1)S(C)(=O)=O | 2.08
CCOCCCN(C)C1CCN(C(=O)c2oc3ccccc3c2NC(=O)Cc2cccc([N+](=O)[O-])c2)CC1 | -83.8
O=C(c1cc(Br)ccc1Cl)N1CCN(c2ccc(N3CCOCC3)nn2)CC1 | 5.71
Cc1[nH]nc2ncc(C(=O)c3cc(Cl)cc(Cl)c3O)cc12 | 10.1
CN1CCN(NC(=S)NC2CCCCC2)CC1 | 3.73
CCN1/C(=C\C=C\C2=[N+](CC)c3ccccc3C2(C)C)C(C)(C)c2ccccc21.[O-][Cl+3]([O-])([O-])[O-] | -86.1
OCC1(CCc2ccccc2)CCN(Cc2cc(Cl)ccc2O)CC1 | -5.01
COc1cc(NC(=O)CCN2CCN(C/C=C/c3ccccc3)CC2)cc(OC)c1 | -36.8
CCOc1cc(/C=N/NC(=O)c2cccnc2)ccc1OCC(N)=O | 10.8
O=C(CSc1nc2ccccc2c(=O)n1Cc1ccco1)N1CCN(c2ccccc2)CC1 | -83.6
Cc1ccc(N2CCN(CCCCN3C(=O)C4CCCN4C3=O)CC2)cc1.Cl (centres unmarked) | -3.91
CCn1c(/C=C/N(C(C)=O)c2ccccc2)[n+](CC)c2ccc(Cl)cc21.[I-] | 5.77
